Screening data: PubChem, National Center for Advancing Translational Sciences (NCATS)
Shiga toxin inh: blocks Shiga toxin action in Vero cells | Vero cells, Shiga toxin protein synthesis inhibition reporter | inhibition, % at 38.7 µM | actives 9.2% (n = 290,000); in the data active means inhibition mostly above about 28%, no sharp cut-off; inactive means mostly below about 43%; further: 0% is about no effect
Cycloheximide cs: counter-screen hit for Shiga toxin inhibitors, cycloheximide; max response, %; actives 12% (n = 300,000); cell reporter, cycloheximide protein synthesis inhibition counterscreen; AID 2314; in the data active means max response mostly above about 13%, no sharp cut-off; inactive means mostly below about 14%; further: read at 38.3 µM for the half of the compounds with a filed dose; 0% is about no effect
Pf growth 96h: inhibits malaria parasite growth, 96 h; P. falciparum luciferase reporter growth, 96 h; Potency, µM (titrated, usually from 28.7 µM), without a hit: at the highest dose activity change, negative = inhibition, most hits filed as inhibitors; actives 6.9% (n = 320,000); further: potency means the concentration at half of the fitted maximal effect; on the % scale 0 is the no-effect control and ±100 the full control effect
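P. falciparum expressing integrated firefly luciferase grown in erythrocytes (2% hematocrit, 0.05% parasitemia final) with compounds for 96 hours at 37 C, 5% CO2. Growth inhibition read as loss of luminescence after adding luciferase detection reagent.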
Pf growth 48h: P. falciparum growth inhibition at 48 hours (one generation) | P. falciparum luciferase growth in erythrocytes, 48 h | Potency, µM (series often up to 28.7 µM), inactives show top-dose activity change, negative = inhibition, usual class: inhibitors | actives 5.9% (n = 310,000); further: potency means the concentration at half of the fitted maximal effect; on the % scale 0 is the no-effect control and ±100 the full control effect
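Luciferase-expressing parasites in RBCs, 2% Hct / 0.1% parasitemia final; RPMI 1640 + 0.5% Albumax; 37 C, 5% CO2, one generation; luminescence read-out, lower signal = inhibition.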
HCMV inh: human cytomegalovirus inhibition | HFF cells, HCMV-luciferase reporter, 72 h; hits give low values | activity change, negative = inhibition, % at 57.5 µM | actives 4.5% (n = 410,000) | AID 1259415; in the data active means activity change below about -60%; inconclusive means no clear call, values can overlap the other calls; inactive means above about -39%; further: on the % scale 0 is the no-effect control and ±100 the full control effect
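Cell-based, HFFs, 1000 cells/well, 16 h 37C; cpds in DMSO + HCMV-luc, MOI 1 PFU/cell; 72 h 37C; OneGlo luminescence after 5 min RT; norm. to buffer vs Salinomycin 10uM.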
An asterisk follows results filed as active; ? = inconclusive; . = not tested or not shown; [ ] = another dose, or the depositor's remark. Only some compounds are listed: those with a hit (about 20% of all), similar ones and a draw of the others. Unless noted, the call rests on the fitted dose curve; in most records, active means well fitted inhibition curve with a large enough effect; inconclusive means small, poorly fitted or top-dose-only effect, or another doubt; inactive means no such curve, though single readings can be large or run the other way.

SMILES	Shiga toxin inh	Cycloheximide cs	Pf growth 96h	Pf growth 48h	HCMV inh
[O-]/[N+](=C\c1ccco1)c1ccc(Cl)cc1	82*	61*	?	?	27
COc1ccc(CNC(=O)C2CCC(CNC(=O)[C@@H]3Cc4ccccc4CN3)CC2)cc1 (some centres undefined)	-2	0	?	4%	0
Cc1ccc(-n2c(CCC(=O)O)ccc2-c2cccs2)cc1C	39	7.9*	34%	5%	30
O=S(=O)(c1ccc(Br)cc1)c1nnn2c1nc(Nc1cccc(C(F)(F)F)c1)c1sccc12	.	.	.	.	1
O=C(N/N=C/c1ccc2c(c1)OCO2)c1sc2cc(Cl)ccc2c1Cl	-11	6	-26%	14%	-39
Cc1cccc(N(C(=O)c2snc(C(N)=O)c2N)C(C(=O)NC2CCCC2)c2ccc(C)o2)c1 (centres undefined)	34	6	28%	8.3µM*	-21
C=CCn1c(O)c(N=NC(=S)Nc2cccc(OC)c2)c2ccccc21	-8	-3	?	3.7µM*	-76*
COc1ccc(CNC(=O)c2ccc(N3CCC4(CC3)CC(c3ccc(Cl)cc3)=NO4)c(NC(=O)c3ccccc3)c2)cc1	.	.	.	.	-1
O=C(/C=C/c1ccc(Cl)c([N+](=O)[O-])c1)Nc1ccc(NC(=O)c2ccco2)cc1	-14	-1	-8%	5%	-2
O=C(CN1C(=O)COc2ccc(S(=O)(=O)N3CCOCC3)cc21)N1CCN(c2cccc(C(F)(F)F)c2)CC1	.	.	.	.	-2
CN(C)/C=N/C(=S)Nc1ccc(Cl)cc1Cl	74*	57*	9%	37%	-9
O=C(CCN1C(=O)COc2ccccc21)N1CCCCC1	-11	-5	14%	.	-4
Cc1cc(C)c(/C=C/c2onc(C)c2S(=O)(=O)N2CCC(C(=O)NCC(C)c3ccccc3)CC2)c(C)c1 (centres undefined)	.	.	.	.	43
O=C(O)Cc1sc(N/N=C\c2ccccc2)nc1-c1ccccc1	58*	53*	?	-15%	-18
O=C1N(Cc2cccc(Cl)c2)C[C@@H]2C[C@@H](c3cccc4ncccc34)N3CCC[C@@]123	20	4	21%	1.7µM*	-19
CC12CCC(C(=O)Nc3ccc4c(c3)OCCO4)(OC1=O)C2(C)C (centres undefined)	94*	47*	.	53%	-1
O=C(NN1C(=O)c2ccccc2NC1c1ccccn1)c1ccccc1 (centres undefined)	24*	13*	?	-2%	-22
COc1ccc(C(CC(=O)Nc2ncccc2C)N2Cc3ccccc3C2=O)cc1 (centres undefined)	-15	19	20%	-11%	22
COCCNC(=S)N1CCc2cc(OC)c(OC)cc2C1COc1cc(C)cc(C)c1 (centres undefined)	-11	-1	?	12µM*	21
O=C(O)CC(NC(=O)Cc1ccc([N+](=O)[O-])cc1)c1ccc2c(c1)OCO2 (centres undefined)	-4	-3	7%	33%	-32
O=[N+]([O-])c1c(Nc2ccccn2)cc(Cl)c2nonc12	-2	1	13%	-2%	-105*
CN(C(=O)c1cccc(NC(=O)Cc2cccc(NC(=O)C3CCCN(C(=O)C4CCCCC4)C3)c2)c1)C1CC1 (centres undefined)	.	.	.	.	-17
COc1ccc(NC(=O)N/C=C/c2ccccc2)cc1	103*	35*	160%	136%	1
C/C(=N/NC(=O)CNC(=O)c1ccncc1)c1ccco1	38	7	0%	54%	3
CCN(C(=O)COC(=O)CNS(=O)(=O)c1ccc(C)cc1)C1CCS(=O)(=O)C1 (centres undefined)	.	.	.	.	-25
SMILES	Shiga toxin inh	Cycloheximide cs	Pf growth 96h	Pf growth 48h	HCMV inh
CCN1C=C(Cc2ccc(F)cc2)C2=C(C1)C(c1ccc(F)cc1)C(C#N)=C(N)O2 (centres undefined)	-5	-4	?	.	27
CCOC(=O)C1=C(C)NC(=O)NC1c1ccc2c(c1)OCO2 (centres undefined)	9	7	7%	-28%	5
O=C1NC(=O)C2(Cc3cc([N+](=O)[O-])ccc3N3CCN(C(=O)c4ccccc4)CC32)C(=O)N1 (centres undefined)	-13	-2	18%	-13%	?
COc1ccccc1C(=O)Nc1cc(-c2cccc(Br)c2)nn1-c1ccccc1	.	.	.	.	13
Cn1nc(-c2ccccc2)cc1NC(=O)CCCC(=O)O	4	1	40%	-2%	36
CCOC(=O)N1CCN(C(=O)c2ccc(OCC)cc2)CC1	-3	-6	41%	21%	-15
OCCCN=c1cc(-c2ccccc2)oc2ccc(Cl)cc12	97*	35*	?	.	-36
CC(=O)NNc1ncnc2c1cnn2-c1ccc(C)cc1	86*	37*	?	116%	-3
Cc1ccc(N(C(=O)c2csnn2)C(C(=O)NC2CCCCC2)c2ccco2)cc1 (centres undefined)	-3	-2	23%	?	-62*
COc1ccccc1-c1cnc2c(c1)C(=O)N([C@@H](C)CO)C[C@H](C)[C@H](CN(C)C)O2	.	.	.	.	30
Cn1ncc(Cl)c1C(=O)Nc1ccncc1	-3	-1	?	-16%	-3
COc1cc(CN2CCc3nc(N4CCN(c5ccccn5)CC4)ncc3C2)cc(OC)c1OC	.	.	.	.	-63*
COC(=O)c1c(NC(=O)c2nc(SCc3ccccc3C)ncc2Cl)sc2c1CCCC2	.	.	.	.	8
COc1cc2cc(CCCOC(=O)CCC(=O)O)oc(=O)c2cc1OC	.	.	?	-2%	4
COc1ccc(C(C(=O)NC2CCCC2)N(C(=O)c2ccco2)c2ccccc2C(C)=O)cc1OC (centres undefined)	-10	-4	-3%	-15%	7
O=C1C(Cc2ccccc2O)NC(=S)N1c1ccccc1 (centres undefined)	-6	-2	24%	6%	-23
CC(=O)Nc1ccc(C(C)=NNC(=O)C2CCCC2)cc1	.	.	.	.	9
COC(=O)CC1=C(C(=O)OC)C(c2cccc(OCC(N)=O)c2)C(C#N)=C(N)O1 (centres undefined)	-2	-2	-3%[5.75 µM]	-2%	-101*
CCc1ccc(-c2ccc(C(=O)C(F)(F)F)[nH]2)cc1	126*	64*	36%	336%	121
CC(=O)Nc1ccc(S(=O)(=O)Oc2ccc(/C=N/NC(=O)c3ccc(Cl)cc3)cc2)cc1	15	2	?	13µM*	-4
Cc1sc2ncnc(N3CCC(C(=O)Oc4cccc(Cl)c4Cl)CC3)c2c1C	14	-1	14%	-2%	-27
CCOc1ccccc1NC(=O)Nc1ccc(Cl)cc1	41*	76*	?	?	-18
Cc1cccc(NC(=O)COc2ccc(Br)cc2)n1	72*	62*	26%	28%	13
Cc1cccc(Nc2nc(N)nc(CCl)n2)c1C	59*	53*	1.5µM*	?	-96*
COCCNC(C(=O)Nc1ccc(C)cc1[N+](=O)[O-])c1ccccc1 (centres undefined)	38	28*	36%	39%	2
